# Screening results (PubChem BioAssay)
# mHTT-CaM PPI inh – mHTT-calmodulin interaction abrogation. P42858. AlphaScreen His-mHTT/GST-CaM binding, luminescence. inhibition, % at 15 µM. actives 3.6% (n = 190,000);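 note: 0% = both proteins with DMSO and 100% = one protein alone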
# Pf apPOL inh – Pf-apPOL DNA polymerase inhibition. AID 1794808. Recombinant Pf-apPOL, molecular beacon fluorescence, 1.5 h. inhibition, % at 10 µM. actives 0.25% (n = 210,000)
# * marks the source's active call; other numbers are inactive results; . = not tested or not shown. Compounds with a hit are over-represented: about 3.6% of the library has one in this group of screens. Cut-off read from the data, not from the text of the source: active = inhibition above about 50%; inactive = the rest.
SMILES,mHTT-CaM PPI inh,Pf apPOL inh
N#C/C(=C\c1ccc(-c2ccccc2F)o1)c1nn(CCO)c(N)c1C#N,12,-1
COc1ccc(-c2ccc(C(=O)N3CCCC3C)s2)c(OC)c1OC (stereo not drawn),13,-3
COc1cc(NC(=O)Nc2cccc3cccnc23)cc(OC)c1OC,30,-6
CC(NC(=O)c1ccc(-c2ccnc(N3CCCC3)n2)cc1)c1cccnc1 (stereo not drawn),19,3
O=C(COc1ccc(Cl)cc1Cl)Nc1nnc(COc2ccccc2)o1,97*,-260
CCCNc1cc(N2CCCC(CCC(=O)NCCN3CCN(C)CC3)C2)ncn1 (stereo not drawn),2,-5
C[C@H]1[C@@H]2C[C@H]([C@H]3CCCCN31)[C@H](OC(=O)NCCCc1ccccc1)C2,40,-9
O=C(c1cccs1)N1CCc2ccc(NC(=O)C3(c4ccccc4)CCOCC3)cc21,-2,-1
O=[N+]([O-])c1cccc(C2CC(c3ccc(Br)cc3)Nc3ncnn32)c1 (stereo not drawn),40,3
O=S(=O)(c1cccnc1)N1CCC(Nc2cccnc2)C1 (stereo not drawn),1,1
Cc1ccc(NC(=O)Cn2c(-c3ccccc3F)nc3ccccc3c2=O)cc1Cl,12,-1
COc1cccc(C(=O)Oc2coc(CSc3nccc(C)n3)cc2=O)c1OC,34,-6
CCN(CC)c1ccc(Nc2nc(-c3ccc(Cl)c(Cl)c3)cs2)cc1,97*,0
COc1ccccc1N1C(=O)S/C(=C\c2cccc([N+](=O)[O-])c2)C1=O,21,-2
CCN(C)c1ccc(/C=C2/C(=O)N(c3cccc(Br)c3)N=C2C)cc1,90*,-1
COc1ccc(NS(=O)(=O)c2cc(C(=O)O)ccc2F)cc1,-1,-4
O=C1CCN(CCc2ccccc2)CCN1[C@H](COc1ccccc1)Cc1ccccc1,98*,-4
CCOc1ccc(OCCNC(=O)c2cccs2)cc1,-18,-9
N#Cc1c(N2CCCCC2)ncc2c(=O)c3ccccc3[nH]c12,4,0
Cn1cc(C(c2ccc([N+](=O)[O-])o2)c2cn(C)c3ccccc23)c2ccccc21,65*,0
O=C1C(Nc2ccccc2)=CC(=NS(=O)(=O)c2cccs2)c2ccccc21,92*,0
O=C1Nc2ccccc2C12Oc1ccccc1C1CC(c3ccccc3)=NN12 (stereo not drawn),100*,-6
COc1cc(Cl)c(NC(=O)C2CCCN(c3nccc4sccc34)C2)c(OC)c1 (stereo not drawn),60*,3
Cc1ccc(C2=C/C(=C\C=C\c3ccccc3)C(=O)O2)cc1,25,62*
O=[N+]([O-])c1ccc(N2CCN(c3cccc(C(F)(F)F)c3)CC2)s1,38,-1
SMILES,mHTT-CaM PPI inh,Pf apPOL inh
O=C(CSCc1ccccc1)Nc1cccc(-c2cn3cccnc3n2)c1,52*,-6
COc1ccccc1C1N(c2ccc(Cl)c(Cl)c2)C(=O)C2CCCN21 (stereo not drawn),100*,0
O=C(CCc1ccccc1)N1N=C(c2ccc(Cl)cc2)CC1(O)C(F)(F)F (stereo not drawn),-8,-13
Cc1ccc(CNc2ccc(S(=O)(=O)C(C)(C)C)nn2)cc1,1,-6
COC(=O)C(NC(=O)N1CCCn2nc(-c3cccs3)cc2C1)c1ccccc1 (stereo not drawn),6,-3
CSc1ccccc1C(=O)Nc1ccc(CC(=O)NCc2cccs2)cc1,-16,-3
CSC[C@H]1CN(CCc2ccccc2)C(=O)[C@@H]1CC(=O)Nc1ccc(Br)cc1,63*,-4
Cc1cc2c(N3CCCC(C(=O)NCc4cccc(Cl)c4)C3)nccc2s1 (stereo not drawn),22,-5
COc1ccc(N=C/C=C/c2ccccc2Cl)cc1Cl,55*,-4
COc1ccccc1CNC(=O)CN(C)S(=O)(=O)c1ccc2[nH]c3c(c2c1)CCCC3,58*,-2
O=C1OC(c2ccc(F)cc2)=N/C1=C\c1ccccc1,11,-1
Cc1c(Cc2ccc3c(c2)OCO3)sc(NC(=O)c2ccc([N+](=O)[O-])s2)c1C#N,21,0
CCC(C)c1ccccc1OCC(O)CNC(C)(C)C(C)(C)C (stereo not drawn),100*,-6
COCCNC(=O)Nc1nnc(SCc2ccc(C(F)(F)F)cc2)s1,-15,-20
COc1ccc(C2Nc3c(C)ccc(Cl)c3C3C=CCC32)cc1[N+](=O)[O-] (stereo not drawn),33,-6
COCCn1c(C2CCN(C(=O)c3ccccc3Cl)C2)nc2ccncc21 (stereo not drawn),0,-5
O=C(c1ccc(Sc2ccccc2)c([N+](=O)[O-])c1)N(Cc1ccc2c(c1)OCO2)c1ccc(F)cc1,.,10
NS(=O)(=O)c1ccc2c(c1)C1C=CCC1C(c1ccc(Br)cc1)N2 (stereo not drawn),84*,3
O=C(Nc1cccnc1)c1ccc(Cl)cc1Cl,-1,-2
